Compound activity deposited in PubChem by several laboratories.
CYP2C9 inh: blockers of cytochrome P450 2C9 activity – biochemical, luminescence, ADME assay, primary screen; P11712; CYP2C9 Supersomes, luciferin-H conversion; inhibition, % at 5 µM; 20% of 96,000 active;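 active = blocking of liver enzyme CYP2C9 beyond about 50% at 5 µM, limit read from the data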
CYP2C9 activ: human CYP2C9 activators, primary screen, biochemical, luminescence; AID 1024, 2008; activation factor at 5 µM; Cytochrome P450 2C9 (Homo sapiens), P11712; 1.4% of 96,000 active; recombinant CYP2C9, luciferin-H conversion; hits give high values; factor 1 = untreated enzyme, 0 = blocked;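 active = activation factor of 2 or more for CYP2C9 at a 5 µM dose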
Cav3 T inh: Cav3.2 calcium influx blockers – cell-based, Fluo-4 calcium fluorescence, FDSS, MLSMR library, primary screen; Voltage-dependent T-type calcium channel subunit alpha-1H (Homo sapiens), O95180; 4% of 100,000 active; Cav3.2-expressing cells; hits give low values; B-score at 10 µM;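 active = single-dose well whose peak fluorescence ratio is a statistical outlier from its plate by either plate-standardised score or position-corrected B-score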
CYP2C19 inh: blockers of cytochrome P450 2C19 activity – biochemical, luminescence, ADME assay, primary screen | CYP2C19 Supersomes, luciferin-H EGE luminescence, 30 min | P33261 | inhibition, % at 5 µM | 21% of 96,000 active;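 active = CYP2C19 inhibition above a set limit at 5 µM in the primary screen, cut at about 50% in these data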
Target sequence (P33261 whole entry, looked up): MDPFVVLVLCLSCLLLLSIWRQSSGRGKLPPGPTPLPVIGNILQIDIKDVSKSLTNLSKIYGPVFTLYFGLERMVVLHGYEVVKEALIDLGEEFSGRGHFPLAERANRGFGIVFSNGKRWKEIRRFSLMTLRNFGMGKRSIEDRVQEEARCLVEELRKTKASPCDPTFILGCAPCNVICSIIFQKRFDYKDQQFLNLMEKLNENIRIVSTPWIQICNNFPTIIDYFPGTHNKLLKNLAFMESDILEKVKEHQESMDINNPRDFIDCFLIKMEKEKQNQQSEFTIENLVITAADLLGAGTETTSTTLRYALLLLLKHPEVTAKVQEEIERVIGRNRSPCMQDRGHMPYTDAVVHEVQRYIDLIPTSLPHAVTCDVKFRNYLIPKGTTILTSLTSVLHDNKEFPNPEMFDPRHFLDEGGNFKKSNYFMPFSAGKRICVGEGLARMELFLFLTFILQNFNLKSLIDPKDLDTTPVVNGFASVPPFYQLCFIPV
CYP2C19 act: human CYP2C19 activators, primary screen, biochemical, luminescence. Cytochrome P450 2C19 (Homo sapiens), P33261. recombinant CYP2C19, luciferin-H EGE luminescence; hits give high values; 0 = fully inhibited enzyme, 1 = untreated enzyme. activation factor at 5 µM. 96,000 tested, under 10 active. AID 1025, 2008;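 active = activation factor of at least 2 at 5 µM in the primary screen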
Hits are given with their value; – = inactive; · = no result given. Hits are enriched below; roughly 27% of the tested compounds scored in any of these assays.

SMILES	CYP2C9 inh	CYP2C9 activ	Cav3 T inh	CYP2C19 inh	CYP2C19 act
Cc1ccc(NS(=O)(=O)c2ccc(OCC(=O)Nc3cccc([N+](=O)[O-])c3)c(C)c2)cc1	88.9	–	–	52.3	–
CN(c1ccc(C(=O)N2CCN(Cc3ccc4c(c3)OCO4)CC2)cc1)S(=O)(=O)c1ccccc1	93.7	–	–	78.6	–
CC(C)NS(=O)(=O)c1ccc(CCC(=O)NCc2ccco2)cc1	–	–	–	–	–
Cc1cc(S(=O)(=O)N2CCN(c3ccccc3O)CC2)c(C)s1	–	–	–	71	–
O=c1cc(CSc2nnc(COc3ccccc3)o2)c2ccccc2[nH]1	–	–	–	–	–
CC1(C)Cc2c(c(N3CCOCC3)nc3sc(C(=O)N4CCCCC4)c(N)c23)CO1	–	–	–	–	–
Cc1sc2nc(CN3CCOCC3)nc(NCCc3ccccc3)c2c1C	90	–	–	–	–
N#Cc1cccc(-n2c(-c3ccccc3)nnc2-c2ccccc2)c1C#N	89	–	–	89	–
O=[N+]([O-])c1cc(C(F)(F)F)ccc1NCCNC(=S)Nc1ccc(Cl)cc1	68	–	–	–	–
CCOc1ccc(S(=O)(=O)N(C)c2ccc(OCC(=O)N3CCOCC3)cc2)cc1	74.4	–	–	–	–
COc1ccc(NS(=O)(=O)c2cccs2)c(OC)c1	–	–	·	55	–
COc1cccc(C2=NOC(C(=O)N3CCN(Cc4ccccc4)CC3)C2)c1OC (configuration not stated)	–	2.1	·	–	–
Cc1cccc(-n2c(C)cc(/C=N/NC(=O)c3cccc([N+](=O)[O-])c3C)c2C)c1	–	–	-3.7	–	–
CCOc1ccccc1CNC(=O)CCN1C(=O)COc2ccccc21	–	–	–	75	–
O=C(Cn1nc(-c2ccc(N3CCOCC3)c([N+](=O)[O-])c2)c2ccccc2c1=O)N1CCCCC1	–	–	–	–	–
COc1ccc(CNC(=O)[C@H](C)NC(=O)C2CCN(S(=O)(=O)c3ccc(C)cc3)CC2)cc1	–	–	–	–	–
COc1ccc(OC)c(NC(=O)C(Sc2ccccc2)c2ccccc2)c1 (configuration not stated)	–	–	–	56	–
c1ccc(C(c2nnnn2C2CCCC2)N2CCCCCC2)nc1 (configuration not stated)	–	–	–	51.9	–
CCN(CC(=O)Nc1ccc(S(N)(=O)=O)cc1)S(=O)(=O)c1cc(C)ccc1OC	97	–	–	–	–
Cc1ccc(C)c(NC(=S)NNC(=O)c2csc3c2CCC(C)C3)c1 (configuration not stated)	52.8	–	-5.39	85.8	–
O=C(NC1CCCCCC1)c1ccc(CN2CCOCC2)cc1	–	–	·	–	–
OCC[C@@H]1C[C@H](O)[C@@H](O)[C@@]2(CCCO2)O1	·	·	–	·	·
COc1ccccc1OCC(O)Cn1nc(C)cc1C (configuration not stated)	·	·	–	·	·
Fc1cccc(F)c1CN1CCN(c2ncccn2)CC1	–	–	–	79	–
COc1ccccc1CNc1cc(CSc2ccc(Cl)cc2)nc(C)n1	94	–	–	91	–
SMILES	CYP2C9 inh	CYP2C9 activ	Cav3 T inh	CYP2C19 inh	CYP2C19 act
CCN1C(=O)c2cccc3c(S(=O)(=O)Nc4ncccc4C)ccc1c23	55.5	–	–	–	–
CCCS(=O)(=O)c1c(S(=O)(=O)CCC)c2c(N)cccn2c1C(=O)c1ccc(F)cc1	68	–	–	66	–
O=C(CN(C(=O)CSc1nc2ccccc2o1)c1cccc(F)c1)NC1CCCCC1	63	–	-5.6	74	–
O=C(CSc1nc2ccccc2c(=O)n1NC(=O)c1ccccc1)c1ccccc1	86	–	–	–	–
CCc1ccc2[nH]c(=O)c(C(c3nnnn3CCOC)N3CCN(c4ccccc4F)CC3)cc2c1 (configuration not stated)	–	–	–	53.8	–
Cc1ccc(C)c(S(=O)(=O)Nc2ccc(S(=O)(=O)Nc3onc(C)c3C)cc2)c1	71	–	–	–	–
O=C(CSc1nc2cc(Cl)ccc2s1)NC(=O)NCc1ccco1	–	–	–	–	–
O=c1[nH]c(SCc2ccccc2Cl)nc2c1CCCC2	–	–	–	–	–
C=CCn1c(NC(=O)c2ccc(Br)o2)c(C(=O)OCC)sc1=S	88	–	–	–	–
O=C(Nc1ccc(N2CCN(C(=O)c3ccco3)CC2)cc1)c1cccs1	–	–	–	–	–
O=C(OCC#CCSc1nc2ccccc2s1)c1ccco1	72.1	–	–	82.6	–
CCn1c(CC(=O)Nc2cccc(Cl)c2Cl)nnc1SCCOc1ccc(OC)cc1	–	–	–	–	–
CC1(C)CC(=O)C=C(c2ccc3[nH]ccc3c2)C1	·	·	–	·	·
Cc1nnc(SC(=O)N2c3ccccc3Sc3ccccc32)s1	–	–	–	–	–
Cc1ccc(C)c(SCC(=O)OCC(=O)c2ccco2)c1	–	–	–	–	–
Cc1ccc(Oc2cc(C#N)c(C#N)cc2-n2nnc3ccccc32)cc1C	–	–	–	–	–
Cn1c(=O)cc(OCCCC(=O)NC2CCCC2)c2ccccc21	–	–	–	–	–
CC(C)C12CN3CC(C(C)C)(CN(C1)C31C(=O)Nc3ccccc31)C2=O (configuration not stated)	–	–	–	–	–
COc1cc(/C=N/NC(=O)CCc2c(C)n[nH]c2C)cc(OC)c1OC	–	–	–	55	–
CCn1c(CSc2nc(C)cc(C)n2)nnc1SCC(=O)N1CCCc2ccccc21	–	–	–	–	–
CCNC(=S)NNC(=O)c1cc(C)on1	–	–	–	–	–
Cc1ccc(C(=O)NCc2ccccn2)c(Cl)c1	–	–	–	–	–
COc1ccc2c(C(=O)CN3CC(C)OC(C)C3)c[nH]c2c1 (configuration not stated)	–	–	–	53	–
O=C(COc1ccccc1)Nc1nc2ccccc2[nH]1	–	–	–	–	–
Cc1cc(-c2ccccc2)nc(N2CCC(C(=O)NCc3ccccc3Cl)CC2)n1	·	·	–	·	·
CCCc1ccc(-c2cc(N)n[nH]2)cc1	–	–	–	–	–
O=C(O)C1C2C=CC(C2)C1C(=O)NC1CCN(Cc2ccccc2)CC1 (configuration not stated)	–	–	·	–	–
Cc1ccccc1N(CC(=O)NCc1ccncc1)S(C)(=O)=O	86	–	–	97	–
